The source of these data is PubChem BioAssay AID652067 (The Scripps Research Institute Molecular Screening Center, 2013).

The campaign covered roughly 370,000 compounds. About 5,400 (1.5%) were called active.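 How the source made its calls: active means activation above the mean of all tested compounds plus 3 SD (cut at about 5.5% in these data); inactive means the rest.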 Shown is part of a subset that was picked to be rich in actives.

This assay concerns DAF-12 nuclear receptor (Haemonchus contortus). Kind of assay: H. contortus DAF-12 nuclear receptor activators, primary screen, cell-based, luminescence, HEK293, lit1-tk-luc reporter (AID 652067).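 Further: 100% = response to 3 µM Δ7-dafachronic acid high control.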 The following applies: HEK293 hcDAF-12 lit1-tk-luc reporter, at 6.8 µM, active compounds read high, 0% DMSO, 100% Δ7-dafachronic acid.
As for `Cc1cccc(C(=O)N2CCc3c([nH]c4ccccc34)C2CC(C)C)n1` (stereo not drawn), the activation is 6.78% (active).
On to `CC(C)CN(CC(C)C)C(=O)CN1c2cccc3cccc(c23)S1(=O)=O`, for which the activation was 0.46% (inactive).
Consider `CCCCOCCCNC(=O)C[C@H]1C[C@@]2(C(=O)OC)C(=C[C@H](COCc3ccccc3)O[C@@H]2C)N(Cc2cccc3ccccc23)C1=O`, for which the activation is -1.88% (inactive).
The result for `O=C(NC1CCCCN(Cc2ccc(Cl)cc2)C1=O)c1ccc(Br)cc1` (stereo not drawn) reads -2.55% (inactive).
The result for `CC1CC(C)CN(CCCNC(=O)Cn2ncc3c([nH]c4ccccc43)c2=O)C1` (stereo not drawn) reads 6.07% (active); that for `O=C(CN1CCC(NC(=O)NCc2ccccc2)CC1)Nc1ccc2c(c1)OCCO2`, -0.83% (inactive).
On to `O=C(Nc1ncccc1O)c1ccc(S(=O)(=O)N2CCCCCC2)cc1`, for which the activation is 3.34% (inactive).
Turning to `CN1C(=O)/C(=N/OC(=O)c2ccccc2Br)c2ccccc21`, the activation was -0.66% (inactive).
To `CCC(=O)c1c(CC)c2n3c1=CC[C@H]3CC(Br)C=2` (stereo partly drawn) belongs -2.16% (inactive).
The result for `COc1ccc(C(=O)Nc2ccnn2C2CCN(Cc3ccncc3)CC2)cc1` reads -0.02% (inactive).
The result for `CC(C)c1ccc(Nc2nnc(SCC(=O)c3nnc(-c4ccccc4)o3)s2)cc1` reads 6.6% (active).
Turning to `Cc1cc(C)c2nc(N3CCC(C(=O)NCCN4CCOCC4)CC3)sc2c1`, the activation was 1.35% (inactive).
With `COc1ccc(/C=N/Nc2ncnc3sc4c(c23)CCCC4)cc1O`, the activation was 2.31% (inactive).
To `O=C(O)c1cccc(NC(=S)N/N=C/c2c[nH]c3ccccc23)c1` belongs 5.99% (active); to `COc1ccc(-n2c(SCC(=O)Nc3ccc(C)c(Cl)c3)nc3ccccc3c2=O)cc1`, -3.08% (inactive); to `O=S1(=O)c2ccc(Br)cc2OC[C@@H](Cc2ccccc2)N1Cc1cn(Cc2ccco2)nn1`, -3.82% (inactive).
Turning to `O=[N+]([O-])c1ccc2c(c1)C(O)n1nc(-c3ccccc3)nc1S2` (stereo not drawn), the activation is 0.58% (inactive).
In the case of `COc1ccc(C)cc1NC(=O)C(OC(=O)c1cccc(S(=O)(=O)N(C)c2ccccc2)c1)c1ccccc1` (stereo not drawn), the activation was 0.81% (inactive).
Take `CN(C)c1ccnc2sc(C(=O)c3ccccc3)c(N)c12`: the activation is 6.4% (active).
To `Cc1ccccc1C(=O)OC1OC(=O)C(Cl)=C1Nc1ccccc1` (stereo not drawn) belongs -2.44% (inactive); to `Cc1ccccc1NC(=O)COC(=O)c1ccc(Sc2ncn[nH]2)c([N+](=O)[O-])c1`, 0.06% (inactive).
The result for `COc1ccc(C2=NOC(COC(=O)c3ccc4ccccc4n3)C2)cc1` (stereo not drawn) reads 7.15% (active).
The result for `O=c1c2ccccc2nc2n1C(CSc1ccc(Cl)cc1)CN2` (stereo not drawn) reads 2.36% (inactive); that for `O=S1(=O)c2c(cccc2N2CCSCC2)Oc2ccccc2CN1Cc1cn(Cc2ccc(F)cc2)nn1`, -2.88% (inactive); that for `CCCCn1c(N)c(N(CC(C)C)C(=O)c2cccc(S(=O)(=O)N3CC(C)OC(C)C3)c2)c(=O)[nH]c1=O` (stereo not drawn), 6.01% (active).
Turning to `O=C(CSc1nc2ccccc2nc1N1CCCCC1)N1CCN(S(=O)(=O)c2cccc([N+](=O)[O-])c2)CC1`, the activation is -0.06% (inactive).
The result for `Cc1ccc(O)c(NC(=O)c2cc(-c3ccco3)on2)c1` reads 0.32% (inactive); that for `O=C(Nn1c(-c2ccc(Cl)cc2)nc2ccccc2c1=O)c1cccnc1Cl`, 0.57% (inactive); that for `O=C(O)c1ccccc1CSc1nc2ccccc2s1`, 8.09% (active).
To `CCOc1ccc2nc(Cl)c(C3CC(c4ccccc4)=NN3C(=O)c3cccs3)cc2c1` (stereo not drawn) belongs -2.57% (inactive); to `CC(C)[C@H]1COCCS(=O)(=O)N1Cc1ccccc1-c1cccc2c1sc1ccccc12`, 1.38% (inactive).
As to `CN(CC(=O)Nc1ccc(Cl)cc1)C(=O)CNC(=O)c1ccc2ccccc2c1`, the activation is 6.25% (active).
To `COc1cccc(CNC(=O)[C@H]2CCCN2C(=O)[C@H]2CCCN2C(=O)c2cc(F)cc(F)c2)c1` belongs -1.64% (inactive); to `Cc1nc2cc(NCc3cccs3)ccc2n1C`, 1.2% (inactive); to `N#Cc1ccccc1OC[C@@H](O)CN1CCC(C(O)(c2ccccc2)c2ccccc2)CC1`, -1.36% (inactive).
`O=C(c1ccncc1)N1CC[C@H]2[C@H](CCCN2Cc2ccc(F)cc2)C1`: the activation was -1.38% (inactive).
As for `Cc1cccc(C2c3[nH]c4ccccc4c3CCN2C(=O)c2cc(-c3cccn3C)n[nH]2)n1` (stereo not drawn), the activation is 1.83% (inactive).
The result for `COc1cccc(CSc2nnc(-c3cccnc3)n2Cc2ccccc2)c1` reads -1.85% (inactive); that for `Cc1csc(NC(=O)c2ccc(C)s2)n1`, 6.44% (active); that for `COCc1[nH]nc2c1C(c1ccccc1)N(c1ccccc1)C2=O` (stereo not drawn), -0.15% (inactive).
`Cc1c(C(N)=O)sc2ncn(CCOc3ccccc3)c(=O)c12`: the activation is -0.81% (inactive).
As for `NS(=O)(=O)c1cc(C(=O)NCCOc2ccccc2)c(Cl)cc1Cl`, the activation is -2.95% (inactive).
The result for `CN(Cc1ccccc1)C(=O)COC(=O)/C=C/c1ccc2c(c1)OCO2` reads -1.03% (inactive); that for `CCS(=O)(=O)N1Cc2ccccc2CC1C(=O)Nc1ccc(OC)cc1OC` (stereo not drawn), -0.97% (inactive); that for `Cc1cccc(C)c1NC(=O)CSc1nc2c([nH]1)c(=O)n(C)c(=O)n2C`, -0.94% (inactive).
To `CCOC(=O)C1(Cc2ccccc2)CCN(Cc2cn(C(C)=O)c3ccccc23)CC1` belongs 4.1% (inactive).
As for `COc1ccccc1NC(=O)c1ccc(C)s1`, the activation was 9.1% (active).
In the case of `COC(=O)C(C(=O)OC)c1ccccc1NS(=O)(=O)c1cccc2ccccc12`, the activation is -1.63% (inactive).
With `Nc1nonc1-n1nnc(C(=O)N/N=C/c2ccc(Cl)cc2)c1-c1ccc2c(c1)OCO2`, the activation was 0.66% (inactive).
Turning to `O=C(C1CCN(S(=O)(=O)c2ccccc2)CC1)N1CCN(C2CCCCC2)CC1`, the activation is -1.68% (inactive).
With `O=C(NC1=CC(=O)c2ccccc2C1=O)c1ccccc1`, the activation is -0.21% (inactive).
The result for `Cc1ccc(-n2c(SCC(=O)Nc3cccc4ccccc34)nnc2-c2ccccn2)cc1` reads 0.59% (inactive); that for `Cc1cc(O)c(C(=O)/C=C/c2c(F)c(F)c(F)c(F)c2F)c(=O)o1`, 8.11% (active).
The result for `Cn1c(SCC(=O)c2cccs2)nnc1-c1ccco1` reads 0.02% (inactive); that for `C/C(Cc1ccccc1)=N\NC(=O)CNC(=O)c1ccc2c(c1)OCCO2`, -2.46% (inactive).
`C/C(=N\Nc1nc2ccccc2[nH]1)c1cccs1`: the activation was 5.49% (inactive).
For the compound `CCOc1cccc(C(=O)Nc2cnn(Cc3ccccc3)c2)c1`, the activation was -0.69% (inactive).
To `CCOC(=O)CNc1nc2ccccc2n2c(C)nnc12` belongs -0.04% (inactive).
